Several values for one entry are separate records, joined by “and”; a condition that tells them apart may be missing. Equal entries are not always repeated. Activity calls are given as the source filed them. Rule for the calls: active = hit-call score of the fitted dose curve at least 0.9, where 1 is the maximum; inactive = score below 0.9.
read-out: CYP2E1 (gene 1571); assay: LTEA_HepaRG_CYP2E1: Life Technologies and Expression Analysis (LTEA) Assay for CYP2E1 using HepaRG (AID 2283485); conditions: mRNA level, 48 h; actives raise or lower the signal
Procedure: LTEA_HepaRG is a cell based, multiplexed-readout assay that uses HepaRG, a human liver cell line, with measurements taken at 48 hours after chemical dosing on a 96-well plate.LTEA_HepaRG_CYP2E1 is one of 102 assay component(s) measured in the LTEA HepaRG cell culture assay. It is a marker of NR mediated metabolism.Data from the assay component LTEA_HepaRG_CYP2E1 was analyzed into 1 endpoint. This assay endpoint, LTEA_HepaRG_CYP2E1, was analyzed with bidirectional fitting relative to DMSO as the negative control and baseline of activity. Using a type of inducible reporter, measures of mRNA induction for gain or loss-of-signal activity can be used to understand regulation of transcription factor activity. To generalize the intended target to other relatable targets, this assay endpoint is annotated to the cyp intended target family, where the subfamily is xenobiotic metabolism.
A total of 1060 chemcials from the ToxCast library were tested in eight-point concentration-response experiments. Cell culture and cytotoxicity assays were conducted at Thermo Fisher Scientific's Custom Services facility (Madison, WI). A single lot of human HepaRG cells (Thermo Fisher Scientific, Frederick, MD) was used for the cell culture experiments. 96-well format collagen type I coated plates of human HepaRG cells were prepared using established methods. Briefly, cryopreserved HepaRG cells were thawed, plated at a density of approximately 100,000 cells/well in HepaRG Thaw, Plate, and General Purpose media (HPRG770, Thermo Fisher Scientific), and incubated for 48 hours. 0.5% DMSO was selected as vehicle control to balance the requisite need of DMSO in HepaRG cultures to maintain differentiation (for example, baseline metabolism, proportions of hepatocytes vs. cholangiocytes), while enabling further hepatic receptor pathway activation (for example, PXR and CAR) in response to chemical exposure. 48 hours after plating, the culture medium was replaced with HepaRG Serum-Free Incudtion Media. Cells were exposed to each test chemical in duplicate and maintained in CO2 incubators for another 48 hours. Chemical plates were thawed to room temperature and 200x concentrations of treatment groups were prepared. 8-point conentration-reponse curves were made with the highest exposure at 100 uM, followed by half-log dilutions, all in 0.5% DMSO. Each test plate contained variouse controls, induction positive controls (1mM phenobarbital), cytotoxicity positive controls ([…] aflatoxin B1), vehicle controls (0.5% DMSO), and total lysis controls (0.5% DMSO). Cell morphology images were taken using an Essen IncuCyte FLR automated microscope, with six 96-well plates imaged in about 24 minutes. Images were captured and exported and JPEG files. Spent culture media was transfered to black-well plates for the LDH assay, and remaining media was sorted at -80 C for later use. Cells were treated with RLT buffer and frozen until shipped for gene expression analysis. Total RNA was isolated from the cell suspension in 75 uL of Buffer RLT (Qiagen, Germantown, MD 20874) by Quintiles/Expression Analysis (Durham, NC) using a custom isolation procedure. Total RNA from each plate well was transferred to a preamplification plate. Fluidigm's 96.96 Dynamic ArrayTM (Fluidigm, Amsterdam, the Netherlands) technology was used for gene expression analyses by quantitative reverse transcription polymerase chain reaction (qRT-PCR, performed by Quintiles/Expression Analysis, Durham, NC)89. Standard TaqManTM Assays (Applied Biosystems/ThermoFisher Scientific, Foster City, CA) were used to assess the expression of 93 genes selected based on their selectivity and sensitivity to important hepatic receptors known to be modulated by environmental chemicals; importance in human hepatocyte functionality; and hepatotoxicity. […]

Structure (SMILES) | AC50 | outcome
COc1ccc(C(c2ccc(OC)cc2)C(Cl)(Cl)Cl)cc1 | 66 µM (active) | 
CCCC1COC(Cn2cncn2)(c2ccc(Cl)cc2Cl)O1 (stereo not given) | 13.5 µM (active) | 
CC(C)Oc1cc(-n2nc(C(C)(C)C)oc2=O)c(Cl)cc1Cl | 30.8 µM (active) | 
CCOC(=O)C(Cl)Cc1cc(-n2nc(C)n(C(F)F)c2=O)c(F)cc1Cl (stereo not given) |  | inactive
N#Cc1cc(Br)c(O)c(Br)c1 | 17.1 µM (active) | 
CON(C)C(=O)Nc1ccc(Cl)c(Cl)c1 | 77.6 µM (active) | 
COc1cnc(OC)n2nc(NS(=O)(=O)c3c(OCC(F)F)cccc3C(F)(F)F)nc12 | 30.2 µM (active) | 
COC(=O)N(OC)c1ccccc1COc1ccn(-c2ccc(Cl)cc2)n1 | 34.1 µM (active) | 
CC(Oc1ccc(Cl)cc1Cl)C(=O)O (stereo not given) |  | inactive
COP(N)(=O)SC (stereo not given) |  | inactive
CNC(=O)ON=CC(C)(C)SC |  | inactive
C=CCC1=C(C)C(OC(=O)C2C(C=C(C)C)C2(C)C)CC1=O (stereo not given) | 70.6 µM (active) and 76.7 µM (active) and 60.9 µM (active) | 
CCCCOC(=O)c1ccccc1C(=O)OCCCC |  | inactive
COC(=O)C=C(C)OP(=O)(OC)OC |  | inactive
N#CC(CCc1ccc(Cl)cc1)(Cn1cncn1)c1ccccc1 (stereo not given) | 27.3 µM (active) | 
CCOP(=S)(OCC)SCn1c(=O)oc2cc(Cl)ccc21 |  | inactive
Cc1ccc(-c2c(Cl)nc(C#N)n2S(=O)(=O)N(C)C)cc1 | 5.17 µM (active) | 
Cc1c(F)c(F)c(COC(=O)C2C(/C=C(\Cl)C(F)(F)F)C2(C)C)c(F)c1F (stereo not given) | 72.3 µM (active) | 
C=CC1(C)OC(=O)N(c2cc(Cl)cc(Cl)c2)C1=O (stereo not given) | 40.1 µM (active) | 
CC(C)(C)c1ccc(CSc2cnn(C(C)(C)C)c(=O)c2Cl)cc1 | 1.48 µM (active) | 

Structure (SMILES) | AC50 | outcome
COP(=S)(OC)Oc1nc(Cl)c(Cl)cc1Cl |  | inactive
CCOc1cc(Oc2ccc(C(F)(F)F)cc2Cl)ccc1[N+](=O)[O-] | 24.8 µM (active) | 
CCNc1nc(Cl)nc(NC(C)C)n1 | 16.6 µM (active) | 
CC1=C(C(=O)Nc2ccccc2)SCCO1 | 74.5 µM (active) | 
Oc1ccccc1-c1ccccc1 |  | inactive
Cc1cc(Cl)ccc1OCC(=O)O | 30.9 µM (active) | 
COC(=O)c1ccccc1C(=O)OC |  | inactive
CCCN(CCC)c1c([N+](=O)[O-])cc(S(N)(=O)=O)cc1[N+](=O)[O-] | 15.6 µM (active) and 12.9 µM (active) and 20.1 µM (active) | 
CNC(=S)S |  | inactive
CC1COC(Cn2cncn2)(c2ccc(Oc3ccc(Cl)cc3)cc2Cl)O1 (stereo not given) | 8.67 µM (active) | 
CCON=C(CC)C1=C(O)CC(c2c(C)cc(C)cc2C)CC1=O (stereo not given) | 43.6 µM (active) | 
CN(C)C(=S)SSC(=S)N(C)C |  | inactive
CCCCNC(=O)n1c(NC(=O)OC)nc2ccccc21 |  | inactive
C#CCOS(=O)OC1CCCCC1Oc1ccc(C(C)(C)C)cc1 (stereo not given) | 22.6 µM (active) | 
CCCCC(CC)COC(=O)c1ccccc1C(=O)OCC(CC)CCCC (stereo not given) |  | inactive
CO/C=C(/C(=O)OC)c1ccccc1Oc1cc(Oc2ccccc2C#N)ncn1 | 34.6 µM (active) and 50 µM (active) and 33.2 µM (active) | 
CCOC(=O)CC(SP(=S)(OC)OC)C(=O)OCC (stereo not given) |  | inactive
Fc1ccc(Oc2ccnc3cc(Cl)cc(Cl)c23)cc1 | 77.7 µM (active) | 
CC(C)C1(C)N=C(c2nc3ccccc3cc2C(=O)O)NC1=O (stereo not given) |  | inactive
COC(=O)C(C)Oc1ccc(Oc2ccc(Cl)cc2Cl)cc1 (stereo not given) | 50 µM (active) | 

Reference: PubChem BioAssay (EPA / NIEHS)
